Consider three molecules from PubChem BioAssay (NCATS).

The structures appear in SMILES notation. Results filed as inconclusive are left out. Active and inactive are the calls of the source. The call rests on the fitted dose curve; in most records, active means well fitted curve in the direction sought with a large enough effect; inconclusive means small, poorly fitted or top-dose-only effect, or another doubt; inactive means no such curve, though single readings can be large; an effect the other way counts as inactive or inconclusive.

Test [1] can be described thus: MultiTox-Fluor Cytotoxicity Assay - LYMP1-002 - Dead Cells (AID 960).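 Further: cells exposed to compound for 16 h at 37 °C; nearly all actives have a fitted effect of over 60% in size.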 In outline: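 LYMP1-002 cells 2500/well; 5 hr 37 C pre-incubation; compound 16 hr 37 C; MultiTox-Fluor reagent 60 min RT; dead-cell fluor Ex/Em 485/520. Norm. to DMSO (0%) vs 15 uM tetraoctylammonium bromide (100%); Hill AC50.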
Test [2] in a line: Cell Viability - LYMP1-003 - Assay at 40 hr (AID 964). Further: potency means the concentration at half of the fitted maximal effect; nearly all actives have a fitted effect of over 60% in size. In outline:
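Cells were seeded at 2500 per well and incubated 5 hr at 37 C. Compounds were added across a concentration series and left 40 hr at 37 C. CellTiter-Glo was added for 30 min at room temperature before luminescence reading.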

Test [3] can be described thus: Cell Viability - LYMP2-007 (AID 979).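 Further: potency means the concentration at half of the fitted maximal effect; cells exposed to compound for 24 h before reading; nearly all actives have a fitted effect of over 60% in size.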 In short, it runs like this:
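Luminescent ATP signal (CellTiter-Glo) serves as the viability read-out after 24 hr compound treatment of lymphoblastoid cells in complete medium at 37 C. Concentration-response data were fitted to the Hill equation to give AC50 values.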

Test [4] in a line: Cell Viability - LYMP2-018 (AID 985).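 Further: potency means the concentration at half of the fitted maximal effect; compound exposure lasted 24 hr at 37 °C; nearly all actives have a fitted effect of over 50% in size.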 In short, it runs like this: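 Luminescent ATP signal (CellTiter-Glo, read after 30 min at room temperature) reports viable cells after 24 hr compound treatment at 37 C. Concentration-response data were fitted to the standard Hill equation for AC50.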
The target in test [5] is Nuclear receptor ROR-gamma (Homo sapiens) (UniProt P51449). Nature of the test: qHTS assay for small molecule antagonists of the retinoid-related orphan receptor gamma (ROR-gamma) signaling pathway (AID 651802). Further: potency means the concentration at half of the fitted maximal effect; nearly all actives have a fitted effect of over 60% in size. In short, it runs like this: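 CHO, TET-inducible ROR + RORE-LUC reporter, 1536-well qHTS. Compound pinned, doxycycline added, 16hr 37C/5% CO2. ONE-Glo, 30 min RT, luminescence; signal drop scored as antagonism.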
A general note: Quantitative high-throughput screening tests each substance at several concentrations.

For test [6], the system named is CP215. Nature of the test: qHTS profiling for inhibitors of Plasmodium falciparum proliferation (AID 504749). Further: nearly all actives have a fitted effect of over 60% in size. The settings on record: P. falciparum in erythrocytes, SYBR Green DNA, 72 h; series mostly up to 28.7 µM. In short, it runs like this:
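Infected RBCs, 0.3% parasitemia/2.5% Hct final; cpd 72 h, 37 C, 5% CO2; lysis buffer with saponin/triton/SYBR Green I, o/n RT dark; FI 485/535; norm. to artemisinin (0.29 uM) and DMSO.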

The target in test [7] is Muscarinic acetylcholine receptor M1 (Rattus norvegicus) (UniProt P08482). Description: qHTS Assay for Antagonists of Acetylcholine Muscarinic M1 Receptor: Kinetic Measurement of Intracellular Calcium Response (AID 943).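 Further: Fluo-4 calcium signal as peak divided by basal fluorescence over 4 min; nearly all actives have a fitted effect of over 75% in size.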 In outline: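 Rat M1-CHO cells, 2000/well, overnight → Fluo-4 no-wash dye with probenecid, 1 h 37C → compound 10 min, room temp → basal read 6 s → carbachol EC80 (100 nM) → 4 min kinetic read; peak/basal.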
Muscarinic acetylcholine receptor M1 (Rattus norvegicus), sequence (P08482 whole entry, looked up): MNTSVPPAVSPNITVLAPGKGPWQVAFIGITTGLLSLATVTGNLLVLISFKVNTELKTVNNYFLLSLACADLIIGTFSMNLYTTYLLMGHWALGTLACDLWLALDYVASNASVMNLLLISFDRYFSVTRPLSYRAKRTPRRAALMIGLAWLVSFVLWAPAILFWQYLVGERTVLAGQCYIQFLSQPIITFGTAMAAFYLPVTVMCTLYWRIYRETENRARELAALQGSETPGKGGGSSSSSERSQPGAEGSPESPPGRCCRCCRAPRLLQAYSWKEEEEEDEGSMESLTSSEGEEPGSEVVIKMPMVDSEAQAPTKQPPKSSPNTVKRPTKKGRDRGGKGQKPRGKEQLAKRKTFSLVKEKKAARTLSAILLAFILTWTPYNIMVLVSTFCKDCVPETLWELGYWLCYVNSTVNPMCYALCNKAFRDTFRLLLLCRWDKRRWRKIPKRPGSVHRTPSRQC

Nuclear receptor ROR-gamma (Homo sapiens), sequence (P51449 whole entry, looked up): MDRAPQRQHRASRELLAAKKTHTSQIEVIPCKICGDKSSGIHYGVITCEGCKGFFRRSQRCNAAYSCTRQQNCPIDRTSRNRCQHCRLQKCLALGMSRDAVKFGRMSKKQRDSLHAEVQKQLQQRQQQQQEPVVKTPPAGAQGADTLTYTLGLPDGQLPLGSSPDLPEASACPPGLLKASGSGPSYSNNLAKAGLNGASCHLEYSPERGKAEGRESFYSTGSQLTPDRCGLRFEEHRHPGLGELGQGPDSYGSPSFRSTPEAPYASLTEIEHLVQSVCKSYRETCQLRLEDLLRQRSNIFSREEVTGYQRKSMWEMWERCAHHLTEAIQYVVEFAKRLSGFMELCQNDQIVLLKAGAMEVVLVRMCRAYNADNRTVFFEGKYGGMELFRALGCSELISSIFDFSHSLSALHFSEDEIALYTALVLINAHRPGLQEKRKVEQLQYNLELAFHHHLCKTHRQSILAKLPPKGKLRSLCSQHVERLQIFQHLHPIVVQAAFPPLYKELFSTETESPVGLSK

On to `N=C1C=CC(=C(c2ccc(N)cc2)c2ccc(N)cc2)C=C1`, for which the Potency entry in test [1] is “inactive”. The Potency in test [2] was 12.6 µM (active); in test [3], 7.94 µM (active); in test [4], 7.94 µM (active); in test [5] it was 6.68 µM (active).

With `OC[C@H](S)CS`, the Potency result in test [6] was “inactive”.

Consider `Cc1nnc(SCC2=C(C(=O)O)N3C(=O)[C@@H](NC(=O)Cn4cnnn4)[C@@H]3SC2)s1`, for which the Potency entry in test [7] is “inactive”.
